Results reported in PubChem BioAssay (Tox21).
Values joined by “and” are separate entries in the source; they are usually repeats but may differ in a detail not shown here. Identical values can stand only once. Results filed as inconclusive are left out. Where a call stands in place of a potency, no number is given. Values without a mark were called inactive. Active and inactive are the calls of the source. The call rests on the fitted dose curve; in most records, active means well fitted curve in the direction sought with a large enough effect in the repeat runs; inconclusive means weak or mixed curves; inactive means no such curve, though single readings can be large; an effect the other way counts as inactive or inconclusive.

Assays:
[1] = molecular target: Cytochrome P450 2C9 (Homo sapiens) (UniProt P11712); test: Cytochrome P450 Family 2 Subfamily C Member 9 (CYP2C9) small molecule antagonists: luciferase reporter qHTS assay (AID 1671198)
Method in brief: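 CYP2C9 activity was measured with a P450-Glo proluciferin substrate. Enzyme–substrate mix was held with compound for 10 min at room temperature, then NADPH regeneration solution was added for 1 h at 37C. Luciferin product was read as luminescence.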

[2] = molecular target: Cytochrome P450 1A2 (Homo sapiens) (UniProt P05177); test: Cytochrome P450 Family 1 Subfamily A Member 2 (CYP1A2) small molecule antagonists: luciferase reporter qHTS assay (AID 1671199)
Method in brief: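 Read-out is luminescence from luciferin detection reagent (20 min) proportional to CYP1A2 activity; compounds in DMSO preincubated 10 min with enzyme and proluciferin substrate, then NADPH regeneration solution, 1 h, room temperature.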

[3] = molecular target: Voltage-gated inwardly rectifying potassium channel KCNH2 (Homo sapiens) (UniProt Q12809); test: Human Ether-a-go-go-Related Gene (hERG) channel small molecule antagonists: fluorescence cell-based qHTS assay (AID 1671200)
Method in brief: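 Channel function was assessed by thallium flux. Cells seeded the previous day and kept at 37 C took up FluxOR II dye over 1 h in the dark at room temperature, then sat another 10 min before stimulation.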

[4] = molecular target: Cytochrome P450 3A4 (Homo sapiens) (UniProt P08684); test: Cytochrome P450 Family 3 Subfamily A Member 4 (CYP3A4) small molecule antagonists: luciferase reporter qHTS assay (AID 1671201)
Method in brief: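 Compounds in DMSO were pin-transferred onto CYP3A4 enzyme-substrate mix and held 10 min at room temperature. NADPH regenerating solution started the reaction for 1 h; luciferin detection reagent stopped it, and luminescence was read after 20 min.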
Further: nearly all actives have a fitted effect of over 50% in size.
Potency means the concentration at half of the fitted maximal effect.

Chain of Cytochrome P450 1A2 (Homo sapiens) (P05177 whole entry, looked up): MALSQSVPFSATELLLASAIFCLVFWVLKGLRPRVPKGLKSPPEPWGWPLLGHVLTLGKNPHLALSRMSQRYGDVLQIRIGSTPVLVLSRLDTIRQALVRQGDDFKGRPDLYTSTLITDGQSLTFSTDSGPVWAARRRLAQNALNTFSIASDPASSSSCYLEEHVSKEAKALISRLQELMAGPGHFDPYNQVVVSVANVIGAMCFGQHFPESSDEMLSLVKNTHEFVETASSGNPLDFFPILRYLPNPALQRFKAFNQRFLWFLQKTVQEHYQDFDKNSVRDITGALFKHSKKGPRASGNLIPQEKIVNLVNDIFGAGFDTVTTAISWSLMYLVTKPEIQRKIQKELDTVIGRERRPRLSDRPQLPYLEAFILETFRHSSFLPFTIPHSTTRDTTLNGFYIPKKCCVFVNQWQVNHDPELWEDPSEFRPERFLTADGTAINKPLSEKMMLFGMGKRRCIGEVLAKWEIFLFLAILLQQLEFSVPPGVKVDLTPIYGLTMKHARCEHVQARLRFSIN
Chain of Voltage-gated inwardly rectifying potassium channel KCNH2 (Homo sapiens) (Q12809 whole entry, looked up): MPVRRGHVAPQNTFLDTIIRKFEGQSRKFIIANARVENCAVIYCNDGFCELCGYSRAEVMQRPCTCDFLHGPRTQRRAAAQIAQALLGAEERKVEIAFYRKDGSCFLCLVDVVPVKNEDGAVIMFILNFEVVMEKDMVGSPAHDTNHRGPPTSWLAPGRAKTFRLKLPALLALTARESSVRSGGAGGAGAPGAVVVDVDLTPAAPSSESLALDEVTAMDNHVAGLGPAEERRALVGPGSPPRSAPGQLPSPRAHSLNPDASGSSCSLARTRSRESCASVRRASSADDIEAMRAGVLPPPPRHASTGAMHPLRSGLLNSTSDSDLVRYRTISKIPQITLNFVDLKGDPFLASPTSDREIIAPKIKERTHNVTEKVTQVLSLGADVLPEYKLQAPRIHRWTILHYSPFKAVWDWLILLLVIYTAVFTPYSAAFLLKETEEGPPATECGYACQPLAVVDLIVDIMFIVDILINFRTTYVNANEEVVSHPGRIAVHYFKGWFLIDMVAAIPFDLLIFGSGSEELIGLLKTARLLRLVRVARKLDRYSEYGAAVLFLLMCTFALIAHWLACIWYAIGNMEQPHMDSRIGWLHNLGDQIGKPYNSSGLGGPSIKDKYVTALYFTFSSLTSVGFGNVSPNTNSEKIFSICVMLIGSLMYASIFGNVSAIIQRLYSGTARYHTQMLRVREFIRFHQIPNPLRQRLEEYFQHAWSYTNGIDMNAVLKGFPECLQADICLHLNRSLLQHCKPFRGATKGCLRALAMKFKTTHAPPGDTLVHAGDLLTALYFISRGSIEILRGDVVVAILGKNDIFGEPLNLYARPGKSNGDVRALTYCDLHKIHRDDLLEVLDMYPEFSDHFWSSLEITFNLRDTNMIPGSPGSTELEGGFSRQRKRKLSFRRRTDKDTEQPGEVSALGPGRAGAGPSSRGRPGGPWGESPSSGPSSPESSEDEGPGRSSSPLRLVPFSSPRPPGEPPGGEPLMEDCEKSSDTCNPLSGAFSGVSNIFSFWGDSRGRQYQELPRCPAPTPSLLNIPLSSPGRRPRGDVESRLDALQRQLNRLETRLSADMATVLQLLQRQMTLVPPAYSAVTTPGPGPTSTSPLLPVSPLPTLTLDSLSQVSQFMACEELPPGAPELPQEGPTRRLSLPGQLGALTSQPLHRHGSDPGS
Chain of Cytochrome P450 3A4 (Homo sapiens) (P08684 whole entry, looked up): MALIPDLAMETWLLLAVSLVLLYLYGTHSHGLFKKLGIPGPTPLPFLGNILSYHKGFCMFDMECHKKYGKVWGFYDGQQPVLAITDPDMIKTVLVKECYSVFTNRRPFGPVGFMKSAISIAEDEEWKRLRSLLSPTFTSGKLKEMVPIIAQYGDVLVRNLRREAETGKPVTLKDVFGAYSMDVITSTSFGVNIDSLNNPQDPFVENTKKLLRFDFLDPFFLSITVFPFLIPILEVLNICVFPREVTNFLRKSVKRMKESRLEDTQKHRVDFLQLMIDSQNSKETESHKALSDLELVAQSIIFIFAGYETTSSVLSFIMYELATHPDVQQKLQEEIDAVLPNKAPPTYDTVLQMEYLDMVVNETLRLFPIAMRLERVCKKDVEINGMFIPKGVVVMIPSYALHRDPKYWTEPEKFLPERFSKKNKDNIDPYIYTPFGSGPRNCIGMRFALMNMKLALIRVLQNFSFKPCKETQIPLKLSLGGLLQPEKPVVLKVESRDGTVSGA
Chain of Cytochrome P450 2C9 (Homo sapiens) (P11712 whole entry, looked up): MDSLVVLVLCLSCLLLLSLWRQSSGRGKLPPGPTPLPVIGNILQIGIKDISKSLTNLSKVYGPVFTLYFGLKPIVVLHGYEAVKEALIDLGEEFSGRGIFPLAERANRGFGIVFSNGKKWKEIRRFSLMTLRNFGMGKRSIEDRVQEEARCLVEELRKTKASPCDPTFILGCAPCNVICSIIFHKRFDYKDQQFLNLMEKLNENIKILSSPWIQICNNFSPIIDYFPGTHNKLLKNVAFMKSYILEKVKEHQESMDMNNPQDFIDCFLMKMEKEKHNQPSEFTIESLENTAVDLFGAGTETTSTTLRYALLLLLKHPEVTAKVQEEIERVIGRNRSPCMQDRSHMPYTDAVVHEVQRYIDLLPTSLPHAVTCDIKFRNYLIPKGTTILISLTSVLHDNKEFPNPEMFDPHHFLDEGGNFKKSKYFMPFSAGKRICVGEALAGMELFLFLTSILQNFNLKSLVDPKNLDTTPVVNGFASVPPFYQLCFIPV

| Compound | Potency [1] | Potency [2] | Potency [3] | Potency [4] |
| --- | --- | --- | --- | --- |
| Cc1cccc(C(=O)O)c1O | inactive | inactive | inactive | inactive |
| Nc1nc(-c2ccccc2)cs1 | 11.2 µM (active) | 8.91 µM (active) | inactive | 5.62 µM (active) |
| C=Cc1cccc(C)c1 | inactive | inactive | inactive | inactive |
| CCCCCCOC(=O)C(C)CC (stereo not drawn) | inactive | inactive | inactive | inactive |
| COc1ccc(NC(=O)CC(C)=O)cc1 | inactive | 25.2 µM (active) | inactive | inactive |
| CCCCCCCC | inactive | inactive | inactive | inactive |
| [Cu+] | 11.2 µM (active) | 39.9 µM (active) | inactive | 39.9 µM (active) |
| Cc1c(C)c2c(c(C)c1O)CC[C@@](C)(CCC[C@H](C)CCC[C@H](C)CCCC(C)C)O2 | inactive | inactive | inactive | inactive |
| CC(C)=CCNc1ncnc2c1ncn2[C@@H]1O[C@H](CO)[C@@H](O)[C@H]1O | inactive | inactive | inactive | inactive |
| CCCCCCCCCCCCOC(=O)c1ccc(O)cc1 | 4.52 µM (active) | 12.7 µM (active) | inactive | 35.9 µM (active) |
| CCCNCCC | inactive | inactive | inactive | inactive |
| Nc1cc(Cl)c(O)c(Cl)c1 | 28.3 µM (active) | 39.9 µM (active) | inactive | 8.94 µM (active) |
| CN(C)C(=O)COC(=O)Cc1ccc(OC(=O)c2ccc(N=C(N)N)cc2)cc1 | inactive | inactive | inactive | inactive |
| O=C(O)[C@H](O)[C@@H](O)[C@H](O[C@@H]1O[C@H](CO)[C@H](O)[C@H](O)[C@H]1O)[C@H](O)CO | inactive | inactive | inactive | inactive |
| CC(=O)OCC=C(C)C | inactive | inactive | inactive | inactive |
| Clc1sc(Cl)c(Cl)c1Cl | inactive | inactive | inactive | inactive |
| CC[C@H](C)COC(=O)/C=C/c1ccc(N=Cc2ccc(OC)cc2)cc1 | 5.63 µM (active) | 5.63 µM (active) | 43.6 µM (active) | 5.63 µM (active) |
| O[C@@H]([C@H](O)[C@H](O)CBr)[C@H](O)CBr | inactive | 70.9 µM (active) | inactive | inactive |
| CCCC(=O)OCCc1ccccc1 | inactive | inactive | inactive | inactive |

| Compound | Potency [1] | Potency [2] | Potency [3] | Potency [4] |
| --- | --- | --- | --- | --- |
| c1ccsc1 | inactive | inactive | inactive | inactive |
| OC/C=C/CO | inactive | inactive | inactive | inactive |
| COC(=O)C1=C(C)NC(C)=C(C(=O)OCCN2CCN(C(c3ccccc3)c3ccccc3)CC2)C1c1cccc([N+](=O)[O-])c1 (stereo not drawn) | 0.692 µM (active) | inactive | 5.35 µM (active) | inactive |
| O=S(=O)(O)c1ccc(N=Nc2c(O)ccc3ccccc23)cc1 | 31.7 µM (active) | 31.7 µM (active) | inactive | 35.6 µM (active) |
| NC(=O)c1cccc([N+](=O)[O-])c1 | inactive | 35.4 µM (active) | inactive | inactive |
| Cc1ccc(C(=O)O)cc1 | inactive | inactive | inactive | inactive |
| CC(=O)CC(=O)Nc1ccc(S(=O)(=O)O)cc1 | inactive | inactive | inactive | inactive |
| CCN(CCN)c1cccc(C)c1 | 40.3 µM (active) and 56.4 µM (active) | 11.4 µM (active) and 20 µM (active) | 24.5 µM (active) | 12.7 µM (active) and 35.6 µM (active) |
| Clc1nnc(Cl)c2ccccc12 | inactive | 11.2 µM (active) | inactive | inactive |
| COc1cc(/C=C/c2ccccc2)oc(=O)c1 | 32.8 µM (active) | 2.93 µM (active) | inactive | 26.1 µM (active) |
| CC/C=C\CCCCCO | inactive | inactive | inactive | inactive |
| Clc1ccnc(Cl)n1 | inactive | inactive | inactive | inactive |
| S=C([S-])NCCNC(=S)[S-].S=C([S-])NCCNC(=S)[S-].[Mn+2].[Zn+2] | 3.09 µM (active) | 15.5 µM (active) | inactive | inactive |
| COc1cc(S(=O)(=O)O)c(C)cc1N=Nc1c(O)ccc2cc(S(=O)(=O)O)ccc12 | 39.9 µM (active) | 35.6 µM (active) | inactive | inactive |
| CC(CCc1ccccc1)NCC(O)c1ccc(O)c(C(N)=O)c1 (stereo not drawn) | inactive | inactive | 19.5 µM (active) | inactive |
| O=C(O)c1ccc2cc(C(=O)O)ccc2c1 | inactive | inactive | inactive | inactive |
| Cc1nc(-c2ccc(Cl)cc2)oc1COC(C)(C)C(=O)O | inactive | inactive | inactive | inactive |
| O=C(O)Cc1ccc2c(c1)C(=O)c1ccccc1CO2 | inactive | inactive | inactive | inactive |
